Shown are actives, neighbours in structure and some others; about 3.5% of the full set was active somewhere.
GPR151 ag: activators of human GPR151, primary screen, cell-based, PathHunter beta-arrestin, luminescence. AID 1508602, 2020. 650,000 tested, 1% active. PathHunter beta-arrestin GPR151 cells. G-protein coupled receptor 151 (Homo sapiens), Q8TDV0. activation, % at 11.2 µM; in the data active = activation above about 4.9%;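 note: 0% = median of compound wells and 100% = cells with positive control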
MITF inh: MITF inhibitors, primary screen, biochemical, AlphaScreen, human. Microphthalmia-associated transcription factor (Homo sapiens), O75030. AlphaScreen MITF homodimerization, bead proximity signal. inhibition, % at 2.6 µM. 650,000 tested, 0.91% active. AID 1259374, 2018; in the data active = inhibition above about 50%;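 note: 0% = vehicle wells with protein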
TEAD-YAP inh: TEAD-YAP interaction inhibition, primary screen, TEAD-YAP interaction inhibitor project, luminescence, HEK-TIYL cells; TEAD-Gal4/YAP UAS-luciferase luminescence; inhibition, % at 9.12 µM; 640,000 tested, 1.4% active; in the data active = inhibition above about 32%;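 note: 0% = median of test compound wells and 100% = reference inhibitor wells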
FBW7 activator: FBW7 E3 ligase activators, primary screen, biochemical, AlphaScreen, human; normalized activity (activation), % at 26.1 µM; 650,000 tested, 0.13% active; AID 1259310, 2017; F-box/WD repeat-containing protein 7 (Homo sapiens), Q969H0; AlphaScreen FBW7–phospho-cyclin E peptide binding, activator screen; in the data active = normalized activity above about 1.9%;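 note: purified mutant Fbw7 with reduced substrate affinity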
Target sequence (Q969H0 whole entry, looked up): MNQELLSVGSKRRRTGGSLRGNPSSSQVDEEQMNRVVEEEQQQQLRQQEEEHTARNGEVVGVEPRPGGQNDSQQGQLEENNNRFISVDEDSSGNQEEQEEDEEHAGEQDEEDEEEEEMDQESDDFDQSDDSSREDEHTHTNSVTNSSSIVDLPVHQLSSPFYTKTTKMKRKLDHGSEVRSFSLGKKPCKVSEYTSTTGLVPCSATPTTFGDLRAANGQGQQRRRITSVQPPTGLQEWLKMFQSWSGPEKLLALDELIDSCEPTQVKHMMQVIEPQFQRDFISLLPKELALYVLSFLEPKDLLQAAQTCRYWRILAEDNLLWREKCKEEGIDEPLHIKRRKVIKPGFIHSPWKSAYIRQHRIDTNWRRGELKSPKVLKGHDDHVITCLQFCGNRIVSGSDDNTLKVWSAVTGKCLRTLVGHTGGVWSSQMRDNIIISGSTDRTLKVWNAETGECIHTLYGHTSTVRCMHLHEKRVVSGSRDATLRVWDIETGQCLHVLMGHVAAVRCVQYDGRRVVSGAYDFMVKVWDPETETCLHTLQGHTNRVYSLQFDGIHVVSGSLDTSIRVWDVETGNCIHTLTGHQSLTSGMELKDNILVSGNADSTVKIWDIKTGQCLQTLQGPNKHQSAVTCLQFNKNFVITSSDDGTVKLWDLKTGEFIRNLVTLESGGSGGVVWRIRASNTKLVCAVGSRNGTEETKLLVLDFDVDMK
GPR151 conf act: GPR151 activators, triplicate retest, confirmation, cell-based, PathHunter beta-arrestin, luminescence; shares compounds with GPR151 ag; GPR151 PathHunter beta-arrestin cells, 90 min; % of EA-reagent control over plate median; activation, % at 11.2 µM; 6,700 tested, under 10 active;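 active = mean percent activation across replicates above the confirmation screen cutoff of 4.91%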
GPR119 ag: GPR119 activators in beta-arrestin cells, counter-screen for GPR151 activator project, cell-based, PathHunter beta-arrestin, luminescence, triplicate. AID 1508611, 2020. 6,700 tested, 0.3% active. shares compounds with GPR151 ag. activation, % at 11.2 µM. 90 min; 0 = compound-well median, 100 = enzyme-acceptor control;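 active = mean percent activation in the counterscreen above 29.09%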;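 note: counterscreen on off-target GPR119 to flag nonselective hits from the GPR151 activator screen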
Active calls of the source: *; x = no result shown.

SMILES	GPR151 ag	MITF inh	TEAD-YAP inh	FBW7 activator	GPR151 conf act	GPR119 ag
COc1ccc(-c2cccc(C(=O)NCCN(C(C)C)C(C)C)n2)cc1	8.8*	-3	6	0	0	3
CCOc1cccc(/C=N/Nc2ncc(F)c(N3CCOCC3)n2)c1O	1	15	-9	0	x	x
O=C(COc1ccccc1Cl)Nc1ccc(N2CCN(C(=O)c3ccco3)CC2)cc1	9.9*	2	13	0	0	7
CC(C)/C(=N\NC(N)=S)c1ccccc1	6.5*	10	6	0	0	4
C=C1C(C(=O)N2CCOCC2)C1C(=O)N1CCOCC1 (stereo not given)	5.4*	13	-7	0	0	7
COc1ccc(S(=O)(=O)N(C)CC(=O)Nc2cccc(OC)c2)cc1	6.2*	9	-1	0	0	-10
CCC(=O)N/N=C(\C)CC(=O)Nc1ccc2c(c1)OCCO2	0	-7	-12	0	x	x
COc1cc(NC(=O)Nc2ccc(-c3nc4ccccc4o3)cc2)cc(OC)c1OC	5.6*	-9	-40	0	0	7
CCCCCCC#C[C@@H]1C=C[C@H](OC(C)=O)[C@@H](COC(C)=O)O1	1	1	x	0	x	x
COC(=O)COc1ccc(/C=C(/C#N)c2ccc([N+](=O)[O-])cc2)cc1Br	7.2*	3	11	0	0	0
O=C(COC(=O)c1ccc2c(c1)C(=O)N(c1ccc(Br)cc1)C2=O)c1cccc([N+](=O)[O-])c1	1	-4	-6	0	x	x
Cc1ccc(C(=O)Nc2cc(C(N)=O)cc(C(N)=O)c2)cc1S(=O)(=O)N1CCCCC1	6.4*	11	-2	0	0	4
CCOC(=O)CN1C(=O)S/C(=C\c2cc3c(cc2Br)OCO3)C1=O	1	-1	7	0	x	x
Cc1ccc(NC(=O)CC2(CC(=O)O)CCCCC2)c(C)c1	5.7*	15	-3	0	0	8
c1cncc(-c2nnc3n2CCCCC3)c1	0	1	12	0	x	x
CC(=O)N1CCCN(c2nc3cc(C)cc(C)c3cc2C#N)CC1	7.2*	13	11	0	-1	0
CCCn1nnc(NC(=O)C(C)Oc2ccc(Cl)cc2Cl)n1 (stereo not given)	4.9*	6	7	0	0	-8
COC(=O)c1cccc(-c2ccc(/C=C3\C(=O)N(c4cccc(C(=O)O)c4)N=C3C)o2)c1	1	9	-1	0	x	x
O=C(NCCN1CCOCC1)c1cncc(-c2cccs2)c1	7.3*	42	3	0	0	2
O=C(NNC(=S)Nc1ccccc1Cl)C1CC1	6.0*	5	6	0	1	9
CCOC(=O)C1CCN(C(=O)Cn2nc3c4ccccc4nc(C(C)C)n3c2=O)CC1	0	32	12	0	x	x
COc1ccc2c(-c3csc(N)n3)c[nH]c2c1	8.4*	-2	14	0	0	6
O=S(=O)(c1ccc(Cl)cc1Br)N1CCN(Cc2ccccc2)CC1	6.2*	-2	-6	0	0	-9
COCCn1c(C)cc2c(c1=O)C(c1ccc(Cl)cc1Cl)C(C(=O)OC)=C(N)O2 (stereo not given)	7.1*	10	0	0	1	-6
COc1ccc(/C(C)=N/NC(=O)c2ccccc2[N+](=O)[O-])c(OC)c1	1	3	12	0	x	x
SMILES	GPR151 ag	MITF inh	TEAD-YAP inh	FBW7 activator	GPR151 conf act	GPR119 ag
CCOc1ccc(C)cc1S(=O)(=O)n1c(C)nc2ccccc21	7.2*	-3	0	0	0	3
Cc1ccccc1CNC(=O)C(C)SCc1ccccc1 (stereo not given)	0	3	5	1	x	x
Cc1cc(=O)oc2c1ccc1oc(C(=O)c3ccc(Cl)cc3)c(C)c12	5.7*	-3	-5	0	0	1
Clc1ccccc1N1CCN(Cc2ccco2)CC1	0	2	0	0	x	x
Cc1ccc2nc(Cl)c3cc(C(=O)N4CCN(C)CC4)sc3c2c1	0	8	-4	0	x	x
CCOc1ccc2[nH]c(=O)c(CN(CCOC)C(=O)Nc3ccc(SC)cc3)cc2c1	-1	2	-36	0	x	x
CNC(=O)C(=O)c1c(C)n(C)c2ccccc12	0	-1	6	0	x	x
COC(=O)c1ccccc1NC(=O)NNC(=O)c1cc2ccccc2cc1O	2	8	1	0	x	x
CCOC(=O)N/N=C/c1cn(-c2ccccc2)nc1-c1ccc2c(c1)OCCO2	1	10	-27	0	x	x
COc1ccc(C(=O)N2CCN(Cc3c(OC)ccc4ccccc34)CC2)cc1	1	30	9	0	x	x
O=C(CCN1C(=O)C2CC=C(Cl)CC2C1=O)Nc1ccc(Cl)c(Cl)c1 (stereo not given)	0	5	5	0	x	x
Cc1nc2ccc(Br)cc2c(-c2ccccc2)c1C1=NN(C(=O)CCC(=O)O)C(c2ccccc2F)C1 (stereo not given)	2	3	-12	0	x	x
CC1=C(C(=O)Nc2cccc(C(F)(F)F)c2)C(c2cccs2)C2=C(CCCC2=O)N1 (stereo not given)	6.5*	2	1	0	0	8
CC1CCCN(c2ccc(N3C(=O)CCCC3=O)cc2[N+](=O)[O-])C1 (stereo not given)	0	6	-2	0	x	x
COCCCn1c(=O)[nH]c2ncc(-c3cc(OC)c(OC)c(OC)c3)nc21	6.0*	9	-10	-1	0	9
CCOC(=O)C1=C(C)Nc2ccccc2N/C1=N\S(=O)(=O)c1ccc2c(c1)OCCO2	2	5	-10	0	x	x
Fc1ccccc1CN1CCC(N2CCCCC2)CC1	-1	-19	5	0	x	x
Cc1c(C(=O)N2CCCC2)sc2ncn(Cc3ccccc3F)c(=O)c12	5.3*	2	7	0	1	16
O=S(=O)(NCC1CCCO1)c1ccc(-c2ccc(Cl)cc2)cc1 (stereo not given)	7.4*	19	-1	0	1	-1
CCN(CC)C(=O)C1CCCN(c2cc(C(=O)NCCN(C(C)C)C(C)C)ccn2)C1 (stereo not given)	6.2*	-2	-4	0	-1	-1
O=C(c1cccs1)N1CCN(C2CCCC2)CC1	0	45	-9	0	x	x
CCOC(=O)C1=CN(Cc2ccc(Cl)cc2)C=C(C(=O)OCC)C1c1ccccc1OC(C)C	-1	8	-2	0	x	x

Source: PubChem (The Scripps Research Institute Molecular Screening Center)
